Values joined by “and” are separate entries in the source; they are usually repeats but may differ in a detail not shown here. Identical values can stand only once. Inconclusive results are not listed. Values without a mark were called inactive. Calls come from the whole dose curve; as a rule, active = well fitted activation curve with a large enough effect; inconclusive = small, poorly fitted or top-dose-only effect; inactive = no such curve, though single readings can be large or run the other way. Numbered stars: 1 amine (or outer) side, 2 acyl side, 3 side chain; on linkers, the order of the positions; unused ones are H or OH. Bridge positions count the residues as written; N and C are the ends. Square brackets hold non-standard residues; d marks the D form. Peptide text beside a SMILES is read from it. * marks the point of attachment. ξ: configuration not given here. ξhTyr(3S-OH,4S-OH,3'-OSO3H) = NC(C(=O)O)[C@H](O)[C@@H](O)c1ccc(O)c(OS(=O)(=O)O)c1; Orn(4R-OH,5R-OH) = O=C([C@H](C[C@@H](O)[C@@H](O)N[*:3])N[*:1])[*:2]; X6 = CCCCCOc1ccc(-c2cc(-c3ccc(C(=O)*)cc3)no2)cc1; X7 = C[C@H]1CN([*:1])C(C(=O)[*:2])[C@H]1O; ξGln(3R-OH) = NC(=O)C[C@@H](O)C(N)C(=O)O; ξPro(4R-OH) = O=C(O)C1C[C@@H](O)CN1; ξThr(3R) = C[C@@H](O)C(N)C(=O)O

Sequence of Cellular tumor antigen p53 (Homo sapiens) (P04637 whole entry, looked up): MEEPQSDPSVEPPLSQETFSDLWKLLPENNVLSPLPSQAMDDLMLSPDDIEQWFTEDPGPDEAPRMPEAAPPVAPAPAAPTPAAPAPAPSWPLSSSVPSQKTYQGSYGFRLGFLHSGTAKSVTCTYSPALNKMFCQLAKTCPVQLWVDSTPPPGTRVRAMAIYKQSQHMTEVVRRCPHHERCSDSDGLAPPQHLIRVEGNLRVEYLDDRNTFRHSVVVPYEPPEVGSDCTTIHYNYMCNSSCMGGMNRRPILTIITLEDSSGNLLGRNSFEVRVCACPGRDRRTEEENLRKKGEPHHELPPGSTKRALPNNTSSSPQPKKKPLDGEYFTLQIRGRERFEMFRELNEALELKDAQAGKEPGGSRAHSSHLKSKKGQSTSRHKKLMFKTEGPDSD

In this test the target is Cellular tumor antigen p53 (Homo sapiens) (UniProt P04637). Description: Primary qHTS for small molecule compounds that upregulate eGFP-tagged delta133p53alpha (in N-terminal) cells. (AID 2060322).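 Note: series mostly up to about 56 µM; 0% = DMSO vehicle and 100% = reference activator; nearly all actives have a fitted effect of over 75% in size.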 To be noted: NCI-H358 eGFP-delta133p53alpha fluorescence, 24 h; activation: stronger effect = higher value. Summed up:
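NCI-H358 cells pre-induced 24 h with 10 ng/ml doxycycline to express N-terminal eGFP-delta133p53alpha, then dosed 24 h at 37C without doxycycline; fixed, Hoechst-stained, GFP intensity by laser scanning cytometry, normalized to DMSO (0%) and 57.5 uM 5-azacytidine (100%).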
A general note: In qHTS, concentration-response curves come from the screen itself.
As to `NC(=O)CCCSc1nc(N)nc(-c2c(Cl)cc3c4c(cccc24)COC3)n1`, the activation was -8.59%. As for `CCCCOC(=O)NC(=O)C1c2ccccc2Oc2ccccc21`, the figure is -11.5%. As for `CNC(=O)c1ccc2c(c1)CCO[C@H]2CCN1CCN(c2ccc(OC)cc2)CC1`, the activation was -25.3%. Consider `Cc1onc(-c2c(Cl)cccc2Cl)c1CC(=O)NCc1ccc(OCC(F)(F)F)nc1`, for which the activation is -9.07%. Under `O=C(OC(C(F)(F)F)C(F)(F)F)N1CCN(Cc2cccc(Oc3ccccc3)c2)CC1` stands 1.43%; under `Cc1ccc(-c2c(-c3nn(C)c4ncnc(N5CCC(N6CCCCC6)C5)c34)cnn2C)cc1` (stereo not given), 2.39%. Under `C=C[C@]1(C)C[C@@H](OC(=O)CSC2C[C@H]3CC[C@@H](C2)N3C)[C@]2(C)[C@H](C)CC[C@]3(CCC(=O)[C@H]32)[C@@H](C)[C@@H]1O` (stereo not given in full) stands 0.477%; under `Cn1c(=O)cc(N2CCCC(N)C2)n(Cc2cc(F)ccc2C#N)c1=O` (stereo not given), -2.86%; under `Cc1ccc(C)c(OCCn2cc(C(=O)O)c3ccccc32)c1`, 7.16%. For `Nc1nc(COC(=O)c2ccc([N+](=O)[O-])cc2)nc(Nc2ccccc2)n1`, the activation was 0.477%.

As for `Cc1cc(C(=O)Nc2cccc(C(=O)Nc3cccc(C(F)(F)F)c3)c2)on1`, the activation is -7.16%. Under `CCOC(=O)c1ccc(N(C)c2csc(-c3ccccc3)n2)cc1` stands 0%. Under `Cn1c2ccc(NC(=O)c3ccccc3)cc2c(=O)n2nc(C(=O)O)cc12` stands 8.59%. Under `CC(C)C(=O)Oc1ccc(CO)cc1[C@H](CCN(C(C)C)C(C)C)c1ccccc1` stands 16.6% and 0.955%.

`Cc1nc2n(c(=O)c1CCN1CCC(c3noc4cc(F)ccc34)CC1)CCC[C@H]2O`: the activation was 9.21% and -6.21%.

Turning to `COc1ccc(N2CCN(CCCNC(=O)Cn3c(=O)c4cccn4c4c(C)ccnc43)CC2)cc1`, the activation is 0.477%. On to `Cc1ccccc1CN1CCn2c1nc1c(c2=O)CN(Cc2ccccc2)CC1`, for which the activation was 0.477%.

In the case of `O=S(=O)(Nc1cc(Cl)c(Oc2cnc3ccccc3c2)c(Cl)c1)c1ccc(Cl)cc1Cl`, the activation was -4.77%. As for `CCCCCCOc1cc2c(cc1N(C)c1ncc(C(=O)O)cn1)C(C)(C)CCC2(C)C`, the figure is -3.82%; as for `COc1ccc(-c2nc(-c3cc(C(F)(F)F)cc(C(F)(F)F)c3)n(Cc3ccc(C(N)=O)cc3)c2-c2ccc(OC)cc2)cc1`, -11%; as for `CCCCCOc1ccc(-c2cc(-c3ccc(C(=O)N[C@H]4C[C@@H](O)[C@@H](O)NC(=O)C5[C@@H](O)[C@@H](C)CN5C(=O)C([C@H](O)CC(N)=O)NC(=O)C([C@H](O)[C@@H](O)c5ccc(O)c(OS(=O)(=O)O)c5)NC(=O)C5C[C@@H](O)CN5C(=O)C([C@@H](C)O)NC4=O)cc3)no2)cc1` (stereo partly drawn) (X6-[Orn(4R-OH,5R-OH)][ξThr(3R)][ξPro(4R-OH)][ξhTyr(3S-OH,4S-OH,3'-OSO3H)][ξGln(3R-OH)][X7]; lactam 1-C), -0.955%. Under `CC(C)c1c(NC(=O)Nc2ccc(Cl)cc2)c(=O)n(-c2ccccc2)n1C` stands 9.07%; under `CC[C@H]1OC(=O)[C@H](C)[C@@H](O[C@H]2C[C@@](C)(OC)[C@@H](O)[C@H](C)O2)C(C)[C@@H](O[C@@H]2O[C@H](C)C[C@H](N(C)C)[C@H]2O)[C@](C)(O)C[C@@H](C)CN(C)[C@H](C)[C@@H](O)[C@]1(C)O` (stereo not given in full), -5.73%; under `CC(C)(C)c1ccc(CNC(=S)NCc2ccc(NS(C)(=O)=O)c(F)c2)cc1`, -6.68%. Under `O=C(N[C@@H]1CC[C@@H](c2cccc(F)c2F)CN(CC(F)(F)F)C1=O)N1CCC(n2c(=O)[nH]c3ncccc32)CC1` stands -0.477%.

As to `CCCCc1nc(Cl)c(CO)n1Cc1ccc(-c2ccccc2-c2nnn[nH]2)cc1`, the activation was -18.1%. In the case of `Oc1ccccc1-c1cc(-c2ccccc2F)[nH]n1`, the activation was -12.9%. As to `O=C(NCCN1CCC(n2c(=O)[nH]c3ccccc32)CC1)c1ccc2ccccc2c1`, the activation is -1.43%.

In the case of `O=C(NCCCc1ccccc1)C1CCC(CNS(=O)(=O)c2cccc3nsnc23)CC1` (stereo not given), the activation was -3.34%. Turning to `Cc1c(C(=O)Nc2ccc(N3CCC(N4CCOCC4)CC3)c(C#N)c2)cnn1-c1ccc(Cl)cc1`, the activation was 15.8%.

Source of the values: PubChem BioAssay (NCATS).
